From PubChem
PfHsp90 set2: growth inhibition of PfHsp90-expressing yeast, primary screen, antimalarial PfHsp90 inhibitor project, S. cerevisiae, BacTiter-Glo luminescence, single point, set 2. AID 504621, 2011. hit rate 0.32% among 310,000. BacTiter-Glo ATP, 48 h; yeast lacking PDR1 and PDR3 efflux regulators. inhibition, % at 9.4 µM;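 active = every replicate shows inhibition above about 80%, whatever the replicate mean, limit read from the data; inconclusive = mean inhibition reaches the set limit but some replicate falls short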;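 note: 0% = DMSO neutral controls and 100% = 20 µM radicicol positive controls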
SKKanGAS inh: S. pyogenes SKKanGAS growth inhibitors in kanamycin, primary screen, streptokinase expression inhibitor project, SKKanGAS strain, BacTiter-Glo luminescence; 6 h; inhibition, % at 7.5 µM; hit rate 1.3% among 300,000;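 active = mean replicate score, as percent of positive control median, at least 50; inconclusive = mean below 50 but one replicate at or above 50; inactive = mean and every replicate below 50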;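 note: strain carries kanamycin resistance gene driven by streptokinase promoter and grows in 40 µg/ml kanamycin; loss of luminescence reflects streptokinase promoter inhibition or plain growth inhibition; 0% = median of DMSO wells and 100% = positive control at its reference dose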
TIM10 inh: growth inhibitors of isogenic TIM10 control yeast, primary screen, counter-screen for tim10-1 yeast inhibitor project, luminescence, uHTS. S. cerevisiae TIM10 strain growth, BacTiter-Glo luminescence, 24 h. inhibition, % at 10 µM. hit rate 1.4% among 330,000;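 active = inhibition of 40% or more at the single tested concentration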;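 note: wild-type TIM10 isogenic control strain grown at permissive 25 °C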
Calb FLC: C. albicans growth inhibition with fluconazole, primary screen, CaCi-2 strain, Alamar Blue fluorescence; C. albicans CaCi-2 (fluconazole-resistant clinical isolate) + fluconazole, 48 h; growth inhibition, % (no concentration beside the values); hit rate 0.57% among 300,000; AID 1979, 2009;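 active = growth inhibition above about 58% in most replicates, limit read from the data, passing the limit was not always enough; inconclusive = exactly half the replicates above a set limit; inactive = most replicates below a set limit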;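 note: all wells also contain fluconazole at 8 µg/ml as a sub-toxic cotreatment; 0% = median of DMSO wells and 100% = median of geldanamycin control wells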
tim10-1 inh: growth inhibitors of tim10-1 mutant yeast, primary screen, luminescence, uHTS; S. cerevisiae tim10-1 ts strain growth, BacTiter-Glo, 24 h; inhibition, % at 20 µM; hit rate 2.2% among 330,000; AID 463190, 2010;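 active = inhibition of at least 40%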;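 note: mutant grown at 25 °C; 0% = DMSO wells with yeast and 100% = wells holding no yeast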
tim23-1 inh: growth inhibitors of tim23-1 mutant yeast, primary screen, luminescence, uHTS; S. cerevisiae tim23-1 growth, BacTiter-Glo luminescence, 24 h; inhibition, % at 20 µM; hit rate 1.3% among 330,000;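 active = growth inhibition of the mutant yeast at or above 50%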;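 note: temperature-sensitive mutant grown at 25 °C; plate controls were DMSO-treated mutant yeast for no effect and medium wells lacking yeast for full effect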
tim10-1 confirm: growth inhibitors of tim10-1 mutant yeast, confirmation, single concentration, luminescence, S. cerevisiae; shares compounds with tim10-1 inh; S. cerevisiae tim10-1 ts strain growth, BacTiter-Glo, 24 h; hit rate 56% among 7,400; inhibition, % at 20 µM;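 active = inhibition of yeast growth at or above a set limit in either of two repeat tests at 20 µM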;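 note: tim10-1 mutant grown at permissive 25 °C to find synthetic lethal compounds; 0% = DMSO yeast wells and 100% = medium wells without yeast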
Active calls of the source: *; ? = inconclusive; / = no result given. In the library only some 4.7% were active in any assay of this set; here they are far more common.

SMILES	PfHsp90 set2	SKKanGAS inh	TIM10 inh	Calb FLC	tim10-1 inh	tim23-1 inh	tim10-1 confirm
Cc1ccc(C2CC(=O)c3cnc(N4CCN(c5ccccc5)CC4)nc3C2)cc1 (stereo not given)	-26	35	-1	-1	20	13	/
C=CCSc1nc(-c2ccccc2)c(C#N)c(=O)[nH]1	-15	/	4	-11	-3	14	/
CCCCc1cc(=O)oc2cc(OCC(=O)NCc3ccccn3)ccc12	-19	-2	2	14	48*	23	-2
CNc1ccccc1C(C)(C)c1cc(-c2cccc([N+](=O)[O-])c2)no1	1	19	37	13	43*	27	33*
O=C(CNC(=O)C1COc2ccccc2O1)N/N=C\c1ccc(Br)cc1 (stereo not given)	5	-4	33	7	60*	46	24
CCOn1c(-n2nc(C)cc2C)nc2ccccc2c1=O	25	0	0	-2	11	-3	/
N#Cc1ccc(/C=C/C(=O)c2ccco2)cc1	-2	-8	-3	1	27	8	/
CCCc1cc(=O)oc2c(C)c(OCC(=O)Nc3ccc(CN4CCOCC4)cc3)ccc12	-7	7	39	-1	40*	11	33*
Cc1ccc(C)c(OCCC(=O)OCC(=O)NCc2ccc(F)cc2)c1	-14	-10	8	11	-2	11	/
COc1cc2c(cc1OC)C(C)N(C(=O)c1cc3c(C)cc(C)cc3[nH]1)CC2 (stereo not given)	-14	4	21	17	41*	39	10
CC(C)(C)[C@H]1COC(=O)CCCC/C=C\C[C@H](CC(=O)NCCO)C(=O)N1	-1	/	-2	/	-11	-8	/
Cc1ccc(C)n1-n1c(C)nc2sc(-c3ccccc3)cc2c1=O	-4	6	-7	-8	-1	13	/
COc1ccc(/C=C/C(=O)c2cc(F)ccc2OC(=O)c2ccccc2C)cc1OC	-15	-15	20	25	41*	30	20
C/C(=N\Nc1ccc([N+](=O)[O-])cc1)c1ccc(N)cc1	0	1	/	-25	/	/	/
O=C(OC1CCCCC1=O)c1cc(Cl)ccc1[N+](=O)[O-] (stereo not given)	2	4	19	-5	45*	44	39*
COc1ccccc1/C=C/C(=O)OCC(=O)Nc1c(C)nn(-c2ccccc2)c1C	/	/	14	/	45*	31	29
COc1c[nH]n(-c2ccccc2)c(=O)c1=O	6	-3	10	-5	-5	-9	/
O=C(Nc1nccs1)c1cncc(Br)c1	/	0	-3	16	18	12	/
O=C(CCN1CCc2ccccc2C(c2ccccc2)C1)c1ccc2c(c1)OCCO2 (stereo not given)	138*	6	7	-19	56*	33	56*
COC(=O)CCC(=O)NNC(=O)C1CC1(c1ccccc1)c1ccccc1 (stereo not given)	-15	0	-3	-2	12	-12	/
C=C1CC[C@@H]2[C@](C)(CO)[C@H](O)CC[C@@]2(C)[C@@H]1/C=C/C1=CCOC1=O	11	-6	2	-9	98*	21	5
COc1ccc(O)c(/C=N/NC(=S)NCCc2ccccc2)c1	-88	1	23	-4	27	10	/
CCOC(=O)C1=NNC(C(=O)c2ccc(C)cc2)C1c1ccc(OC)cc1 (stereo not given)	-87	-1	11	-8	41*	7	13
C#CCn1c(=NC(=O)c2cc(Cl)sc2Cl)sc2cc(S(N)(=O)=O)ccc21	-30	50*	22	-1	47*	30	33*
CCCOC(=O)c1ccc(NC(=O)c2c(Cl)ccc(Cl)c2OC)cc1	-55	36	15	-1	48*	45	32*
SMILES	PfHsp90 set2	SKKanGAS inh	TIM10 inh	Calb FLC	tim10-1 inh	tim23-1 inh	tim10-1 confirm
COc1ccc(CCNC(=O)CCc2cc(OC)c(OC)c(OC)c2)cc1OC	19	-1	10	1	-15	4	/
Cc1cccn2c(=O)c3cc(S(=O)(=O)c4ccc(Br)cc4)c(=N)n(C4CCCC4)c3nc12	-21	-10	-1	-3	41*	31	-10
Cc1nc(N2CCC(C)CC2)c2c(C)c(C(=O)Nc3ccc4c(c3)OCCO4)sc2n1	11	-3	17	17	42*	40	12
N#Cc1ccccc1Cn1c(=O)n(C2CCCC2)c(=O)c2ccccc21	-8	2	24	51	46*	41	38*
O=C(CSc1nnc(SCC(=O)c2ccco2)s1)c1ccco1	3	13	-3	3	27	29	/
CCNC(=S)NNC(=O)c1cc(-c2ccccc2C)nc2ccccc12	15	-11	33	99*	46*	33	46*
Cc1ccc(S(=O)(=O)N2CC(=O)N3CCN(CCN)C3C2)cc1 (stereo not given)	/	/	-2	/	-12	-1	/
Cc1ccccc1NC(=S)Nc1ccccn1	-8	-4	13	-6	47*	35	-5
Cc1cccc(C(=O)O/N=C/c2c(N3CCOCC3)n(C)c3ccccc23)c1	/	-1	25	83*	41*	19	15
CCCCOc1ccc(C(=O)NCC(=O)NNC(=O)c2ccco2)cc1	/	/	-1	/	-10	-5	/
COc1ccc(NC(=O)CN(C)C(=O)c2ccc(NS(=O)(=O)c3cccc([N+](=O)[O-])c3)cc2)cc1	-7	-2	-9	14	-17	2	/
Brc1ccc(-c2cn3c(n2)CCc2ccc4cccnc4c2-3)cc1	13	76*	38	-12	46*	45	32*
Cc1cc(-c2ccccc2)nc(N/N=C/c2ccccc2)n1	-22	-4	37	7	41*	37	18
COc1ccccc1NC(=O)Nc1nc(CC(=O)N2CCN(c3ccccc3F)CC2)cs1	/	28	2	-9	15	15	/
Cc1cccc(NC(=O)CSc2nc3ccccc3c3nc(CCc4c(C)n[nH]c4C)nn23)c1	/	22	10	-22	41*	11	14
COc1cc2ccccc2cc1C(=O)N(CCN(C)C)c1nc2ccc(Br)cc2s1	10	6	33	102*	54*	18	-9
Cc1nn(C)c(C)c1NC(=O)Nc1cccc(C(F)(F)F)c1	3	-6	-2	26	-10	8	/
Cc1cc(C)nc(OC(=O)c2c(Cl)cc(Cl)cc2Cl)n1	15	-15	22	8	44*	36	33*
Cc1cccc(N2C(=O)C3CCCN3C2=S)c1 (stereo not given)	0	-2	-23	-30	1	-4	/
C/C(=N\NC(N)=S)c1ccc2c(c1)OCCO2	-24	-5	-3	-5	17	10	/
